Bioassay records (PubChem)
Shown are actives, neighbours in structure and some others; about 1.4% of the full set was active somewhere.
ZTA DNA inh: counter-screen for EBNA-1 inhibitors: inhibitors of Epstein-Barr virus ZTA; P03206; inhibition, % at 11 µM; actives 0.15% (n = 320,000); ZTA-DNA binding, fluorescence polarization; in the data active = inhibition above about 33%
LYPLA1 counter: LYPLA1 inhibitors, primary screen, counter-screen for PME1 inhibitor project, biochemical, fluorescence polarization, FP-Rh probe ABPP. Acyl-protein thioesterase 1 (Homo sapiens), O75608. AID 2174, 2009. recombinant LYPLA1. actives 0.16% (n = 320,000). inhibition, % at 5.9 µM;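 active = inhibition above the mean of all tested compounds plus 3 SD, set per campaign, cut at about 14% in these data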;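 note: inhibitors block serine hydrolase probe labeling of LYPLA1 so polarization falls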
Target sequence (O75608 whole entry, looked up): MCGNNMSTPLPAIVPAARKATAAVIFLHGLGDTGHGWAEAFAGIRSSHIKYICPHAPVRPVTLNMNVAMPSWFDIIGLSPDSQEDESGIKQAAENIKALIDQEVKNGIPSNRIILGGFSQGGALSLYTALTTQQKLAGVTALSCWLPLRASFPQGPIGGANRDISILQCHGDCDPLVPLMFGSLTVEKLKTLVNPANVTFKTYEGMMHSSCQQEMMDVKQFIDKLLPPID
LANA-H2A inh: blockers of LANA interaction with H2A/H2B – biochemical, FP readout, HTS, primary screen; AID 2629, 2010; cell-free LANA-H2A/H2B peptide, fluorescence polarization; inhibition, % (concentration not given with the values); actives 0.6% (n = 320,000); Protein LANA1 (Human herpesvirus 8 type P (isolate GK18)), Q9QR71; in the data active = inhibition mostly above about 10%, no sharp cut-off; inactive = mostly below about 6.7%
EBNA-1 inh: EBNA-1 DNA-binding inhibitors, primary screen, biochemical, fluorescence polarization. inhibition, % at 14.8 µM. actives 0.34% (n = 300,000); in the data active = inhibition above about 28%
LYPLA2 inh: LYPLA2 inhibitors, primary screen, counter-screen for PME1 inhibitor project, biochemical, fluorescence polarization, FP-Rh probe ABPP; recombinant LYPLA2; inhibition, % at 5.9 µM; actives 0.38% (n = 320,000);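 active = inhibition above the screen-wide mean plus 3 SD, limit set per campaign, cut at about 26% in these data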
Target sequence (O95372 whole entry, looked up): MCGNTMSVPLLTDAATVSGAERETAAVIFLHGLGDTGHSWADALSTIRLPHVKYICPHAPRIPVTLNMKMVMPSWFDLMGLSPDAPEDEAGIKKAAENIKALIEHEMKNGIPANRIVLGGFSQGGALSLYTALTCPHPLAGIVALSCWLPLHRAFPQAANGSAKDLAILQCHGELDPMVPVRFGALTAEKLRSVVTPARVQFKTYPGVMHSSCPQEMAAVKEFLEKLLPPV
Hits are given with their value; 0 = inactive; - = no result given; + = active, no number; ! = a repeat was not active.

SMILES	ZTA DNA inh	LYPLA1 counter	LANA-H2A inh	EBNA-1 inh	LYPLA2 inh
CCN(CCO)c1nc(N2CCCCC2)c2cnn(C)c2n1	0	0	0	0	0
O=C(/C=C\Nc1cccc(F)c1)c1ccc2c(c1)OCO2	0	0	0	40	0
CN1/C(=C\C(=O)c2ccco2)C(C)(C)c2ccccc21	147	0	0	39	0
O=C(O)c1ccc(CS(=O)c2cccc(C(F)(F)F)c2)o1 (stereo unspecified)	0	0	119.1	0	0
O=C(NCCO)Nc1ccc2nc(-c3ccco3)c(-c3ccco3)nc2c1	41.7	0	0	0	0
CN1[C@@H]2CC(OC(=O)[C@H](CO)c3ccccc3)C[C@H]1[C@@H]1O[C@@H]12 (stereo partly specified)	0	0	27!	-	0
O=C1c2cccc(OCC(=O)N3N=C(c4cccs4)CC3c3ccc(F)cc3)c2CCN1Cc1cccnc1 (stereo unspecified)	0	0	0	0	37.5
CCOc1ccc(OCCC(=O)OCC(=O)NC2CCCC2)cc1	0	0	0	-	0
CCOc1ccccc1CN1CCNC(=O)C1CC(=O)NCCc1ccccn1 (stereo unspecified)	0	0	99	0	0
COc1ccc(N/C=C/C(=O)c2ccc(Cl)cc2)cc1	0	0	32.9	0	0
COc1ccc2cc(CN(Cc3ccco3)C(=S)NCC3CCCO3)c(=O)[nH]c2c1 (stereo unspecified)	0	0	0	0	0
COCCCNC(=O)CN1C(=O)CSc2ncccc21	0	0	0	0	0
Cc1ccc(S(=O)(=O)N2CCN(c3nc(C(C)C)c4c(c3C#N)CC(C)(C)OC4)CC2)cc1	70	0	0	88	0
CCc1ccc(O)c(CNCCNCc2cc(CC)ccc2O)c1	0	0	0	0	0
CCCCNC(=S)N(CCO)Cc1cc2cc3c(cc2[nH]c1=O)OCCO3	0	0	0	0	0
CC[n+]1c(C)sc2cc(C)ccc21	0	0	9.2	0	0
Cc1cc(C)nc(Nc2ccc(O)cc2)n1	0	0	0	0	0
CCCCOn1c(C)c(C(C)=O)c2c3no[n+]([O-])c3ccc21	0	0	13	0	0
O=C1/C(=C\c2ccco2)SC(=S)N1C1CCCCC1	0	0	0	0	0
O=C(Nc1ccc(S(=O)(=O)N2CCOCC2)cc1)c1c(F)cccc1F	0	0	0	0	0
NC(=O)c1cc[n+](CC2=C(C(=O)O)N3C(=O)[C@@H](NC(=O)C(c4ccccc4)S(=O)(=O)[O-])[C@H]3SC2)cc1 (stereo partly specified)	35	0	0	0	0
Cc1ccc(NC(=O)c2ccc3c(c2)N(CC(=O)NC(C)C)C(=O)C(C)(C)O3)cc1	0	0	0	0	0
Cc1ccc(OCC(=O)N/N=C\c2ccc(O)c([N+](=O)[O-])c2)c([N+](=O)[O-])c1	0	0	13	0	0
Cc1c(CCO)c(=O)[nH]n1S(=O)(=O)c1ccc(F)cc1	0	0	14.0	0	0
Cc1ccccc1Cn1ccc(NC(=O)c2cnn3c2NC(c2ccccc2)CC3C(F)(F)F)n1 (stereo unspecified)	0	0	+	0	0
SMILES	ZTA DNA inh	LYPLA1 counter	LANA-H2A inh	EBNA-1 inh	LYPLA2 inh
COc1cccc(C2CC(c3ccc(Cl)cc3Cl)Nc3nc(N)nn32)c1 (stereo unspecified)	0	0	10.0	0	0
NC(=O)C1CCN(C(c2ccccc2Cl)c2nnnn2Cc2ccc3c(c2)OCO3)CC1 (stereo unspecified)	0	0	26	0	0
O=C(NCCC1CCCCN1S(=O)(=O)c1ccc(F)cc1)C(=O)NCc1cccnc1 (stereo unspecified)	0	0	0	0	0
CC(C)=CCc1c(-c2ccc(O)cc2O)oc2c3c(cc(O)c2c1=O)OC(C)(C)C=C3	0	0	22.7	0	0
CC(=O)c1ccc(S(=O)(=O)Nc2cccc(-n3cnnn3)c2)cc1	0	0	0	0	0
Cc1cc(NC(=O)CSc2n[nH]c(N)n2)no1	0	0	+	0	0
Cc1cc(N2CCOCC2)nc2ccc(NC(=O)CCC(=O)N3CCCCC3)cc12	0	0	0	0	0
Nc1nc(SCc2ccc(Cl)cc2Cl)nc2nc3c(cc12)CCCC3	0	0	0	29	0
COc1cccc(N/C=C/C(=O)c2ccc(Cl)cc2)c1	0	0	0	0	0
Cc1ccccc1NC(=O)Cc1nc(COC(=O)COc2ccc(C(C)(C)C)cc2)cs1	0	0	17	-	0
Cc1cccc(NC(=O)CNC(=O)CN2C(=O)NC3(CCCCC3C)C2=O)c1C (stereo unspecified)	0	0	0	0	0
Cc1cc(C)cc(NC(=O)Nc2ccccc2N2CCCCC2)c1	0	0	11.8	0	0
COCC(=O)N1CCC(Oc2ccc(C(=O)N(C)CCCC3CCCC3)cc2)CC1	0	0	15.9	0	0
Cc1ccc(OCC(=O)OCCN2C(=O)c3ccccc3C2=O)cc1C	0	0	19.4	0	0
CC(C)c1onc(C(=O)N2CCC(C(N)=O)CC2)c1[N+](=O)[O-]	0	0	0	0	0
CCN(CC)CCCNC(=O)c1cc(-c2ccc(O)cc2)on1	0	0	0	0	0
Cn1c(SCC(=O)c2ccccc2)nc2cccnc21	0	0	97.7	0	0
COc1ccc(N2C(=O)c3ccc(C(=O)Nc4ccccc4O)cc3C2=O)cc1	0	0	15	0	0
COc1ccc(CNC(=O)c2ccc(N3CCC4(CC3)CC(c3ccc(Cl)cc3)=NO4)c([N+](=O)[O-])c2)cc1	0	0	0	0	0
O=c1c2ccccc2[nH]c(=S)n1Cc1ccc2c(c1)OCO2	0	0	0	0	0
COc1cc(C2Nc3ccc4ccccc4c3C3=C2C(=O)CC(C)(C)C3)ccc1OC(C)C(=O)O (stereo unspecified)	0	0	0	0	0
CC(C)CCNc1nc(N)c([N+](=O)[O-])c(N2CCCCCC2)n1	0	0	0	0	0
CCOC(=O)CNC(=O)C12CC3CC(C1)CC(c1ccc(C)cc1)(C3)C2	0	0	0	0	0
CC(C)(C)C(=O)Nc1ccc(C(=O)Nc2cc(NC(=O)c3ccc(NC(=O)C(C)(C)C)cc3)cc(C(=O)O)c2)cc1	0	0	0	0	0
O=C(Nc1ccc(Cc2ccncc2)cc1)c1ccc(Cl)c([N+](=O)[O-])c1	0	0	-	0	0
Cc1ccc(C)c(OCC(O)CN2CCN(CCN3C(=O)c4cccc5cccc(c45)C3=O)CC2)c1 (stereo unspecified)	0	0	0	0	53.5
COc1ccc(C2C=C(c3cccs3)Nc3nc(CCCO)nn32)cc1 (stereo unspecified)	0	0	74.4	0	0
CN(C)C(CNC(=O)c1ccc(Cl)c(S(=O)(=O)N2CCCCCC2)c1)c1ccccc1 (stereo unspecified)	0	0	15	-	0
COc1ccc(-c2cc(C(=O)Nc3c(C)nn(Cc4ccccc4Cl)c3C)no2)cc1OC	0	0	0	0	0
